Compound activity deposited in PubChem BioAssay by National Center for Advancing Translational Sciences (NCATS).
A selection: hits, their analogues and other compounds. The true share with any hit is near 6.5%.
IL1B secr inh: inflammasome signaling inhibition, IL-1 beta readout. actives 4.7% (n = 360,000). activity change, % at 57.5 µM. THP-1 LPS/ATP IL-1B secretion, AlphaLISA, 16 h; hits give low values; in the data active means activity change below about -50%; inconclusive means mostly about -30% to -49%; further: on the % scale 0 is the no-effect control and ±100 the full control effect
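Secreted IL-1B measured by AlphaLISA bead assay after 16 h compound exposure of THP-1 cells; compounds (final up to 57.5 uM) added 1 h before LPS (250 ng/mL) and ATP (1.25 mM) stimulation; lower signal means less secretion.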
Giardia killer: kills Giardia lamblia; Giardia lamblia trophozoite viability; activity change, % at 7.66 µM, hits read low; actives 0.15% (n = 340,000); AID 540267; in the data active means activity change below about -80%; inconclusive means between about -30% and that limit;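 further: parasites exposed to compound for two days anaerobically before the ATP read; on the % scale 0 is the no-effect control and ±100 the full control effect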
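Viability, read as ATP luminescence: trophozoites at 100 cells/well, compound added, 48 hrs anaerobic at 37 deg C, then 15-30 min room-temperature development before reading.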
HT1080NT lethal: kills 2HG-producing HT-1080-NT fibrosarcoma cells. HT-1080-NT fibrosarcoma viability, CellTiter-Glo ATP luminescence, 48 h. Potency, µM (series often up to 46.1 µM), for inactives: at the highest dose activity, negative = less viability, most hits filed as cytotoxic. actives 1.6% (n = 360,000);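 further: NT is the 2HG producing partner of a matched IDH1 knockdown line; potency means the concentration at half of the fitted maximal effect; 0% = DMSO-treated cells and -100% = media-only wells without cells; nearly all actives have a fitted effect of over 55% in size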
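Viability of the 2HG-overproducing fibrosarcoma line after 48 hours of compound exposure at 37 degrees C was determined by luminescence with CellTiter-Glo, and concentration-effect curves were then fitted and categorized.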
HepG2 tox: counter-screen for TGF-b inhibitors: cytotoxicity in HepG2 cells; Potency, µM (series often up to 46.1 µM), inactives show top-dose activity change, negative = cytotoxicity, usual class: cytotoxic; HepG2 CAGA-GFP viability, ATP luminescence, 18 h; actives 0.76% (n = 410,000); AID 588856; further: potency means the concentration at half of the fitted maximal effect
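HepG2 CAGA-GFP cells (1000/well, DMEM with 1% FBS) received compound, then TGF-beta at 500 pg/mL final, and were incubated 18 hours at 37 degrees C. Viability was read by CellTiter-Glo luminescence. Media-only wells were set as complete cell-killing and DMSO as no toxicity.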
TGFb inhibitor: blocks TGF-b signaling; HepG2 CAGA-GFP TGF-b/SMAD3 reporter, GFP fluorescence, 18 h; TGF-beta stimulated, 500 pg/mL final; Potency, µM (highest dose often 46.1 µM), inactives show at the highest dose activity, negative = inhibition, most hits filed as inhibitors; actives 1.2% (n = 410,000); further: potency means the concentration at half of the fitted maximal effect; on the % scale 0 is the no-effect control and ±100 the full control effect; nearly all actives have a fitted effect of over 65% in size
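HEPG2 CAGA-GFP reporter cells (1000/well, DMEM with 1% FBS) received compounds, then recombinant TGF-beta at 500 pg/mL final for 18 hours at 37 degrees C. Per-cell GFP summed per well was normalised to unstimulated and stimulated DMSO controls before curve fitting.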
HT1080 IDH1KD tx: kills HT-1080 cells with IDH1 knockdown; HT-1080 IDH1 knockdown viability, ATP luminescence, 48 h; Potency, µM (series often up to 46.1 µM), inactives show at the top dose activity, negative = toxicity, actives largely listed as cytotoxic; actives 2% (n = 360,000); AID 686971;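 further: potency means the concentration at half of the fitted maximal effect; 0% = DMSO wells and -100% = cell-free medium wells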
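CellTiter-Glo luminescence after 48 h compound exposure at 37 degrees C of IDH1-knockdown HT-1080 cells in 5% FBS RPMI. %Activity scaled between DMSO wells and cell-free media wells, with curves fitted and assigned curve classes.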
* marks the source's active call; other numbers are inactive results; i = inactive; ? = inconclusive; / = no result given; [ ] = dose if it differs, or a comment. Unless noted, the call rests on the fitted dose curve; in most records, active means well fitted curve in the direction sought with a large enough effect; inconclusive means small, poorly fitted or top-dose-only effect, or another doubt; inactive means no such curve, though single readings can be large; an effect the other way counts as inactive or inconclusive.

SMILES	IL1B secr inh	Giardia killer	HT1080NT lethal	HepG2 tox	TGFb inhibitor	HT1080 IDH1KD tx
C[C@@H]1CC=C[C@H]2[C@H]1C(=O)N(Cc1ccccc1)[C@H]2c1cccc([N+](=O)[O-])c1	0	-2	-12%	2%	-26%	-15%
O=C(NCCCN1CCOCC1)c1ccc(Sc2ccccc2Cl)c([N+](=O)[O-])c1	-52*	-14	2%	-4%	-24%	-9%
N#Cc1c([N+](=O)[O-])cc([N+](=O)[O-])cc1S(=O)(=O)Cc1ccccc1	-112*	17	21µM*	10µM*	4µM*	2.9µM*
CN(Cc1ncc[nH]1)Cc1cn(-c2ccccc2)nc1-c1ccc2c(c1)OCO2	?	-7	-2%	-17%	0%	-17%
CC(NCc1ccccc1O)c1ccccc1 (stereo not drawn)	10	15	2%	-3%	1%	-3%
O=C(NCC(c1ccc(F)cc1)N1CCOCC1)c1cccnc1Sc1ccccc1Cl (stereo not drawn)	13	-21	1%	-2%	18%	1%
CC(NCCS(=O)(=O)c1ccc(Cl)cc1)c1cccc(Cl)c1 (stereo not drawn)	-60*	-5	-8%	-24%	?	-11%
CN(C)CCCNc1cc(C(C)(C)C)nc2c(-c3ccc(Cl)cc3)cnn12	-105*	-4	18µM*	-103%	22µM*	12µM*
Cc1cc(C)cc(NC(=S)Nc2ccc3cn[nH]c3c2)c1	-53*	8	17%	9%	-3%	24%
Cc1ccc(Nc2nc(-c3ccc(F)cc3)cs2)nc1	19	14	-3%	-40%	14%	-5%
O=C(O)CCCN1C(=O)/C(=C\c2ccccc2OCc2ccccc2)SC1=S	1	-4	-2%	-11%	10%	-1%
O=C(CCn1cnc(-c2ccccc2)c1-c1ccccc1)N/N=C/c1ccc(O)cc1	32	5	?	-16%	0%	?
O=C(O)CCCN1C(=O)/C(=C\C(Cl)=C\c2ccccc2)SC1=S	-95*	32	?	-23%	?	?
COc1ccc(OCC(=O)Nc2nc3c(s2)CCCC3)cc1	-10	3	6%	-9%	-2%	0%
CCOC(=O)c1c(NC(=O)CSc2nc3ccccc3[nH]2)sc2c1CC(C)(C)NC2(C)C	-51*	2	-2%	-28%	2%	5%
O=Nc1c(O)n(Cc2ccc(Cl)cc2)c2ccccc12	-88*	-1	?	-57%	-15%	?
Cc1cc(C)c(C#N)c(SCC(=O)c2ccc(Cl)cc2Cl)n1	-93*	12	?	-6%	3%	?
Cc1nn(-c2ccccc2)c2sc(C(=O)Nc3ccc(Br)cc3)cc12	/	/	/	0%	-19%	/
COc1cc(C)c(CNC2CCCCC2)cc1C	-2	10	-3%	0%	1%	0%[9.24 µM]
O=C(NC1CCCCC1)C(c1cccnc1)N(C(=O)CCl)c1ccccc1Cl (stereo not drawn)	-89*	-8	10µM*	2%	-26%	16µM*
COc1cc(NC(=O)c2cccs2)ccc1NC(=O)c1ccco1	?	4	18%	5%	0%	2%
O=C(CSc1ccc(-c2ccccc2)nn1)Nc1ccc2c(c1)OCCO2	16	-14	10%	6%	?	0%
CCOC(=O)N1CCC(N(CCOC)C(=O)Nc2ccc(Cl)c(Cl)c2)CC1	-63*	3	5%	-35%	-14%	-27%
CN(C)c1ccc(/C=C2\C=Cc3cc(N)ccc32)cc1	/	/	/	-8%	6%	/
COc1cccc2sc(Nc3nc(-c4ccncc4)cs3)nc12	40	12	2.3µM*	8%	10%	2.3µM*
SMILES	IL1B secr inh	Giardia killer	HT1080NT lethal	HepG2 tox	TGFb inhibitor	HT1080 IDH1KD tx
O=C(Nc1ccc(F)cc1)N1CCN(c2nc3ccccc3s2)CC1	-53*	5	?	-13%	-9%	-15%
O=C(/C=C/c1cccs1)Nc1ccc(Br)cn1	78	-6	0.12µM*	19%	?	0.18µM*
CCCOc1ccc(F)cc1-c1cc(C(=O)Nc2ccc(OC)cc2OC)[nH]n1	-13	/	7%	0%	?	8%
COc1cccc(C(C)(O)c2nc(-c3cccc(C(F)(F)F)c3)cs2)c1 (stereo not drawn)	-7	/	18µM*	-82%	?	?
O=C(NNC(=S)NC(=O)C12CC3CC(CC(C3)C1)C2)c1ccncc1	46	1	13µM*	-18%	-6%	7.9µM*
Cc1ccc(NC(=O)Cn2cnc(C(=O)Nc3ccc(C)c(C)c3)n2)cc1C	48	7	12%	0%	22%	8%
N=c1c2c(-c3ccccc3)c(-c3ccccc3)n(Cc3ccco3)c2ncn1CCCO	/	22	21µM*	18µM*	25µM*	8.2µM*
COc1ccc(NC(=O)c2nc(S(=O)(=O)Cc3cccc(C)c3)ncc2Cl)c(OC)c1	-26	31	5%	0%	38%	?
CC(C)CC(NC(=O)C(NC(=O)C1OC2OC(C)(C)OC2C2OC(C)(C)OC12)C(C)C)C(=O)O (stereo not drawn)	11	10	11%	4%	10%	13%
CCc1nc(SCC(=O)c2ccccc2)c2ccccc2n1	?	14	-1%	-19%	-3%	-7%
CC(C)CC(N)c1csc(Nc2ccc(C(=O)NCCO)cc2)n1 (stereo not drawn)	23	/	?	-6%	1%	29%
CCc1nc2c(OCCOc3ccc(F)cc3)cccn2c1N(C=O)Cc1ccccc1	-59*	/	?	-19%	-16%	6%
CCOC(=O)c1c(C)oc2c1c(C(c1cccnc1)N1CCOCC1)c(O)c1ccccc12 (stereo not drawn)	-110*	-4	?	-24%	-23%	?
COc1cc(/C=N/NC(=O)Nc2cccc3nsnc23)cc(OC)c1OC	-13	-21	10%	6%	11%	16%
COc1ccc(S(=O)(=O)N2CCCC(C(=O)N3CCOCC3)C2)cc1OC (stereo not drawn)	12	0	7%	3%	22%	20%
O=S(=O)(Nc1nc(SCc2ccc(Cl)cc2)n[nH]1)c1ccc(F)cc1	-59*	-12	?	-16%	?	?
CN1CCN(C(=O)CSc2nc(-c3cccs3)cc(-c3cccs3)c2C#N)CC1	-28	10	-21%	-46%	57%	-14%
COc1ccc(C(=O)NCC(=O)OCC(=O)Nc2sccc2C#N)cc1OC	9	15	0%	-7%	4%	6%
Cc1[nH]c2ccccc2c1/C=N/Nc1nc(Nc2ccc(F)cc2)nc(N2CCOCC2)n1	1	-1	-4%	-6%	69%	0%
OCCCNc1nc(-c2ccccc2)c2cc(Br)ccc2n1	-76*	-8	-12%	-14%	15%	-29%
CCOC(=O)N1CCN(C(c2cc3ccccc3o2)c2nnnn2C(C)(C)C)CC1 (stereo not drawn)	3	/	10%	/	/	3%
